# Test results: a collection of fitness landscapes (doi:10.1016/j.celrep.2020.107928)
# The full ranking holds about 81,000 sequences; the median of “one-hybrid fitness for binding NBS DNA” is about -0.1, and the highest 2% start at about 0.36. This is one part of a sample in which the highest values are shown more often than they occur.
# B1: Caulobacter ParB omega fusion; a variant is named by its letters at X, in order, B8GW30 (parent)
# chain: MESVVVGEPGMSEGRRGLGRGLSALLGEVDAAPAQAPGEQLGGSREAPIEILQRNPDQPRRTFREEDLEDLSNSIREKGVLQPILVRPSPDTAGEYQIVAGERAWRAAQRAGLKTVPIMVRELDDLAVLEIGIIENVQRADLNVLEEALSYKVLMEKFERTQENIAQTIGKSXSHVANXMRLLXLPDEVQSYLVSGELTAXHARAIAAAADPVALAKQIIEGGLSVRETEALARKAPNLSAGKSKGGRPPRVKDTDTQALESDLSSVLGLDVSIDHRGSTGTLTITYATLEQLDDLCNRLTRGI
# Variants of: B1
# Assay: one-hybrid fitness for binding NBS DNA (the Noc-binding site; scaled: cognate 1, non-cognate 0); higher = stronger binding
# Conditions: with NBS DNA site
# Summary of the method: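 Caulobacter ParB libraries with four specificity codons randomised were screened by bacterial one-hybrid selection in the E. coli USO strain, using a HIS3 reporter whose site lies 19 bp from the promoter. Selection ran for 48 hours at 37°C on M9 lacking histidine, with 0.1 mM IPTG and 5 mM 3-AT. Plasmids were Illumina-sequenced before and after selection, three replicate libraries were pooled, and variants with under 10 reads were dropped. Fitness is the log change in each variant's read ratio to wild type, rescaled against the cognate and non-cognate sites.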
row,Variant,one-hybrid fitness for binding NBS DNA
1,GNCM,≤ 0.2
2,LRKY,≤ 0.2
3,GYLG,≤ 0.2
4,KRMH,≤ 0.2
5,FYYR,≤ 0.2
6,DHLS,≤ 0.2
7,ANLH,≤ 0.2
8,SFVC,≤ 0.2
9,PQMI,≤ 0.2
10,AHHY,≤ 0.2
11,RHNK,≤ 0.2
12,QMCI,≤ 0.2
13,PANW,≤ 0.2
14,VVKL,≤ 0.2
15,QRMD,0.26
16,QRMP,≤ 0.2
17,QRMN,0.295
18,QRML,0.219
19,QTMN,≤ 0.2
20,QCMY,≤ 0.2
21,QRMH,0.499
22,QRMS,0.623
23,QTMS,0.463
24,QPMY,≤ 0.2
25,QTMH,0.263
26,QRMY,0.463

row,Variant,one-hybrid fitness for binding NBS DNA
1,YNGT,≤ 0.2
2,HRHE,≤ 0.2
3,VIRT,≤ 0.2
4,WQEG,≤ 0.2
5,FKND,≤ 0.2
6,AVDT,≤ 0.2
7,IGHS,≤ 0.2
8,QQID,≤ 0.2
9,QQPS,0.26
10,QQPH,≤ 0.2
11,QQIT,0.389
12,QQIS,0.352
13,QQPT,0.379
14,MQSG,≤ 0.2
15,VVCV,≤ 0.2
16,YLMA,≤ 0.2
17,QYTS,0.396
18,QYTT,0.401
19,QYTN,≤ 0.2
20,QYTH,0.202
21,QYTM,≤ 0.2
22,QYTP,≤ 0.2
23,QYTR,0.572
24,QYTY,≤ 0.2
25,QYTD,≤ 0.2
26,AEMG,≤ 0.2

row,Variant,one-hybrid fitness for binding NBS DNA
1,GTMM,≤ 0.2
2,HAVV,≤ 0.2
3,QQNH,0.355
4,QQDR,0.388
5,QQDC,≤ 0.2
6,QQND,≤ 0.2
7,QQNR,0.786
8,QQDP,≤ 0.2
9,MWSL,≤ 0.2
10,SQER,≤ 0.2
11,THTW,≤ 0.2
12,TSGY,≤ 0.2
13,ASWL,≤ 0.2
14,TAQM,≤ 0.2
15,QTME,≤ 0.2
16,QAAN,≤ 0.2
17,QAAR,0.511
18,QAFS,0.218
19,QAFR,0.427
20,QAFD,≤ 0.2
21,QAAD,≤ 0.2
22,PSVW,≤ 0.2
23,VMFK,≤ 0.2
24,EIKV,≤ 0.2
25,RPPM,≤ 0.2
26,RALR,0.32

row,Variant,one-hybrid fitness for binding NBS DNA
1,RANR,0.507
2,RAPR,≤ 0.2
3,RADR,≤ 0.2
4,RAWR,0.248
5,RAGH,≤ 0.2
6,RAGR,0.471
7,RARR,0.635
8,RAIR,0.207
9,RANN,≤ 0.2
10,RAYR,0.412
11,RAGP,≤ 0.2
12,YIKT,≤ 0.2
13,MVAC,≤ 0.2
14,NQHS,≤ 0.2
15,NVTV,≤ 0.2
16,SDLG,≤ 0.2
17,PSTD,≤ 0.2
18,PRAY,≤ 0.2
19,THTY,≤ 0.2
20,TQQW,≤ 0.2
21,PELM,≤ 0.2
22,PRWT,≤ 0.2
23,RAQM,≤ 0.2
24,RASR,0.417
25,RACH,≤ 0.2
26,RACR,0.379

row,Variant,one-hybrid fitness for binding NBS DNA
1,RAHR,0.487
2,RAHH,≤ 0.2
3,RAQH,≤ 0.2
4,RASP,≤ 0.2
5,RAQR,0.43
6,RAHP,≤ 0.2
7,RACP,≤ 0.2
8,RASD,≤ 0.2
9,FSRL,≤ 0.2
10,GGQY,≤ 0.2
11,MRLP,≤ 0.2
12,AHPF,≤ 0.2
13,YNKI,≤ 0.2
14,KTLA,≤ 0.2
15,NNIC,≤ 0.2
16,PFKH,≤ 0.2
17,HTRG,≤ 0.2
18,QMPS,0.235
19,QMYN,≤ 0.2
20,QMRS,0.691
21,QMYS,0.405
22,QMRF,0.303
23,QMIS,0.289
24,QMRD,0.277
25,QMRN,0.439
26,QMLS,0.317

row,Variant,one-hybrid fitness for binding NBS DNA
1,QMRH,0.584
2,QMDN,≤ 0.2
3,QMRP,0.291
4,AQGA,≤ 0.2
5,NRGC,≤ 0.2
6,PIMT,≤ 0.2
7,PWNH,≤ 0.2
8,RINY,≤ 0.2
9,GPRC,≤ 0.2
10,TMHE,≤ 0.2
11,KEWT,≤ 0.2
12,MTEF,≤ 0.2
13,QMAS,0.389
14,QMAH,0.231
15,QMAD,≤ 0.2
16,VIGG,≤ 0.2
17,QTSK,0.224
18,QMPK,≤ 0.2
19,QKKK,0.437
20,QCKK,0.485
21,QPKK,≤ 0.2
22,QTVK,≤ 0.2
23,QTKK,0.596
